The entries come from a sample that favours hits as a whole.
ROS inducer = cancer cell ROS induction; U2OS ROS induction, H2DCF-DA fluorescence; ROS induction (% of piperlongumine), % at 10 µM; 2% of 46,000 active; in the data active = ROS induction above about 79%, passing the limit was not always enough
Hits are given with their value; . = inactive.

SMILES	ROS inducer
C[C@@H]1CN([C@@H](C)CO)C(=O)c2cccc(NC(=O)Nc3ccc(C(F)(F)F)cc3)c2O[C@@H]1CN(C)Cc1ccc2c(c1)OCO2	.
COc1ccc2nc3c(nc2c1)-c1cccc2cccc-3c12	.
C=CCNC(=O)c1cnn2c(C(F)(F)F)cc(-c3cccs3)nc12	.
COc1ccc(-c2nc3ccccc3s2)cc1	.
Cc1ccc(N=Cc2cc3ccccc3nc2Cl)cc1Cl	.
COc1cccc(NC(=O)c2oc3ccc(S(=O)(=O)N4CC(C)CC(C)C4)cc3c2C)c1 (stereo not given)	.
C[C@@H]1CN([C@@H](C)CO)C(=O)c2cccc(NC(=O)Nc3ccc4c(c3)OCO4)c2O[C@H]1CN(C)Cc1ccc(C(=O)Nc2ccccc2N)cc1	.
Cc1ccc(S(=O)(=O)N(C)C[C@H]2OCCCC[C@@H](C)Oc3ccc(NS(=O)(=O)c4c(C)noc4C)cc3C(=O)N([C@H](C)CO)C[C@@H]2C)cc1	.
COc1ccc(NC(=O)OCC23COCN2COC3)cc1	.
Cc1ccc2[nH]c(=O)c3cc(C(=O)NCCN(C)Cc4ccccc4)sc3c2c1	.
CCN(CC)C(=O)CSc1nc2c(c(=O)n(C)c(=O)n2C)n1CC	.
Cc1cccc(CN(C)C[C@@H]2OCc3cnnn3CCCC(=O)N([C@H](C)CO)C[C@H]2C)c1	.
Cc1cc(-n2nc3ccccc3n2)c2oc(SCc3nnc(-c4ccccc4)o3)nc2c1	.
CC(C(=O)N1CCc2ccccc21)N1C(=O)c2ccccc2C1=O (stereo not given)	.
C[C@H]1CN([C@@H](C)CO)C(=O)Cc2cc(NC(=O)NC3CCCCC3)ccc2O[C@@H]1CN(C)Cc1ccc(C(=O)O)cc1	.
COC(=O)c1ccc(-c2ccco2)n1CC(=O)NCCN1CCN(C)CC1	.
C[C@@H]1CCCCO[C@H](CN(C)Cc2ccc(C(F)(F)F)cc2)[C@@H](C)CN([C@H](C)CO)C(=O)c2cc(NC(=O)C3CCCCC3)ccc2O1	87
CC(C)c1cc(NC(C)c2ccccc2)n2c(nc3ccccc32)c1C#N (stereo not given)	257
CCOC(=O)c1cncc(C#CCOC(=O)c2c(-c3ccccc3)noc2C)c1	.
CCCC(C)NC(=O)N1CCOCC1 (stereo not given)	.
O=C(O)C1C2C=CC(C2)C1C(=O)Nc1nc2ccc(Br)cc2s1 (stereo not given)	.
COC(=O)c1ccccc1NC(=O)CC1(c2ccc(Cl)cc2)C(=O)c2ccccc2C1=O	.
COc1ccccc1NC(=O)CSc1nncn2c1cc1oc(C)cc12	107
C[C@@H]1CN([C@@H](C)CO)C(=O)c2cccc(NC(=O)Nc3ccc4c(c3)OCO4)c2O[C@H]1CN(C)Cc1ccc(C(F)(F)F)cc1	88
COc1ccc(CC(=O)N2c3ccccc3Sc3ccccc32)cc1OC	.
SMILES	ROS inducer
Cc1ccc(S(=O)(=O)Nc2ccc3c(c2)CC(=O)N([C@H](C)CO)C[C@@H](C)[C@@H](CN(C)S(=O)(=O)c2ccccc2)O3)cc1	.
COc1ccc(C2=NN(S(C)(=O)=O)C(c3ccccc3OC)C2)cc1 (stereo not given)	164
C=C1C(=O)O[C@H]2C3=C(C)CCC[C@]3(C)C(=O)C[C@@H]12	84
CCc1cccc(NC(=O)C2CCN(c3nn4c(=O)cc(C)nc4s3)CC2)c1	.
O=S(=O)(c1ccc(C(F)(F)F)cc1)n1nccc1-c1cc(-c2ccccc2)no1	.
C[C@@H]1CN([C@@H](C)CO)C(=O)Cc2cc(NS(=O)(=O)c3cccs3)ccc2O[C@@H]1CN(C)S(=O)(=O)c1cccs1	.
COc1ccc(-c2c(C#N)c(SCC(=O)c3ccccc3)nc3c2C(=O)CC(C)(C)C3)cc1	138
CCOC(=O)CCCn1c(=O)c2cccn2c2ccccc21	.
Cc1cc(CNC(=O)c2cnc3ccccc3n2)c(C(F)(F)F)o1	.
COc1ccc(/C=C2\CCc3ccccc3C2=O)cc1Cn1cccn1	.
Cn1c(SCCCN2C(=O)c3cccc4cccc(c34)C2=O)nnc1-c1cccs1	.
O=C(CSc1ncnc2sc3c(c12)CCCC3)Nc1cccc(F)c1	.
COc1ccc(CN(C)C[C@H]2Oc3ccc(NC(=O)Cc4cn(C)c5ccccc45)cc3CC(=O)N([C@H](C)CO)C[C@H]2C)cc1	.
N#CC1=C(N)N(c2ccc(S(N)(=O)=O)cc2)C2=C(CCC2)C1(C(F)(F)F)C(F)(F)F	.
COc1ccc(NC(=O)CSc2nc(C)cc(=O)[nH]2)cc1	.
COc1ccc(Cc2nnc(SCC(=O)C(C)(C)C)n2-c2ccc(F)cc2)cc1OC	.
CCOC(=O)c1nnn2c1nc(SCc1ccc(F)cc1)c1ccccc12	.
CC(C)NC(=O)N(C)C[C@H]1Oc2c(NC(=O)Nc3ccc4c(c3)OCO4)cccc2C(=O)N([C@@H](C)CO)C[C@H]1C	90
CC(C)c1ccc(S(=O)(=O)N2CCOCC2)cc1	.
CC(C)NC(=O)N(C)C[C@@H]1Oc2ncc(/C=C/c3ccccc3)cc2C(=O)N([C@H](C)CO)C[C@@H]1C	.
OCCN(C=NC1=NN(c2ccccc2)CC1)CCO	.
COC(=O)C(CC#Cc1ccc2c(c1)[C@]1(C(=O)N2)[C@H](c2ccc(OCCO)cc2)N2[C@H](c3ccccc3)[C@H](c3ccccc3)OC(=O)[C@H]2[C@@H]1C(=O)N1CCN(c2ncccn2)CC1)C(=O)OC	.
COc1cc(Br)cc(/C=N/N(CCO)C2=NS(=O)(=O)c3ccccc32)c1OC	115
